In general, AC50 refers to the midpoint of the concentration-response curve, whichever way the signal moves.

This is an account of results in PubChem BioAssay (EPA / NIEHS).

Inconclusive results are not listed. The source made the active and inactive calls. The calls were made as follows, unless noted: active = hit-call score of the fitted dose curve at least 0.9, where 1 is the maximum; inconclusive = response in the unintended direction; inactive = score below 0.9.

Read-out in assay [1]: sulfotransferase (SULT2A), SULT2A1 (gene 6822)
In words: CLD_SULT2A_24hr: CellzDirect (CLD) Gene Expression Assay for sulfotransferase (SULT2A) at 24 hours (AID 2283694).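 As to AC50: potency for increased SULT2A1 mRNA level as induction over DMSO baseline.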 An outline of the steps:
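Primary human hepatocytes from two donor preparations were dosed daily with fresh solutions, vehicle 0.2% DMSO. At 24 h, lysates went to quantitative nuclease protection (qNPA) with S1 digestion and chemiluminescent readout. Cytotoxicity was annotated from phase-contrast morphology.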

Read-out in assay [2]: xenobiotic metabolism (CYP1A2), CYP1A2 (gene 1544)
In words: CLD_CYP1A2_48hr: CellzDirect (CLD) Gene Expression Assay for xenobiotic metabolism (CYP1A2) at 48 hours (AID 2283703). An outline of the steps:
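Primary human hepatocytes from two donor preparations were dosed daily for two days at multiple concentrations in 0.2% DMSO vehicle. CYP1A2 mRNA was measured at 48 hours by chemiluminescent quantitative nuclease protection assay, with gain of signal fitted versus DMSO and cytotoxicity annotated from morphology.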

Read-out in assay [3]: Broad substrate specificity ATP-binding cassette transporter ABCG2 (Homo sapiens) (UniProt Q9UNQ0)
In words: CLD_ABCG2_48hr: CellzDirect (CLD) Gene Expression Assay for ABC Transporter (ABCG2) at 48 hours (AID 2283704).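 As to AC50: potency for induction of ABCG2 mRNA above the DMSO baseline.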 In outline: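 Primary human hepatocytes from two donors, dosed daily for 2 days, 0.2% DMSO vehicle, several concentrations. ABCG2 mRNA at 48 h by qNPA chemiluminescence, gain fitted versus DMSO; cytotoxicity flagged by morphology.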

Read-out in assay [4]: alkyl and aryl transferase (GSTA2), GSTA2 (gene 2939)
In words: CLD_GSTA2_48hr: CellzDirect (CLD) Gene Expression Assay for alkyl and aryl transferase (GSTA2) at 48 hours (AID 2283708).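 Also: active means mRNA induction above DMSO vehicle baseline.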 In outline: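 Primary human hepatocytes dosed daily for two days (0.2% DMSO vehicle), harvested at 48 h. GSTA2 mRNA induction measured by quantitative nuclease protection assay with chemiluminescent imaging, fitted for gain of signal relative to DMSO.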

Read-out in assay [5]: glucuronosyltransferase (UGT1A1), UGT1A1 (gene 54658)
In words: CLD_UGT1A1_48hr: CellzDirect (CLD) Gene Expression Assay for glucuronosyltransferase (UGT1A1) at 48 hours (AID 2283709).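 Also: actives increase expression relative to DMSO so potency refers to induction.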 In outline: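 Human primary hepatocytes dosed daily for two days (0.2% DMSO vehicle), harvested at 48 h. UGT1A1 mRNA induction measured by quantitative nuclease protection assay with chemiluminescence; gain of signal versus DMSO; cytotoxicity flagged from morphology.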

Read-out in assay [6]: sulfotransferase (SULT2A), SULT2A1 (gene 6822)
In words: CLD_SULT2A_48hr: CellzDirect (CLD) Gene Expression Assay for sulfotransferase (SULT2A) at 48 hours (AID 2283710).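 Also: hits raise SULT2A1 transcript above the 0.2% DMSO vehicle baseline.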 In outline: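 Primary human hepatocytes (two donor preparations) dosed daily for two days with chemicals at multiple concentrations, vehicle 0.2% DMSO; SULT2A1 mRNA induction at 48 h by quantitative nuclease protection assay, chemiluminescent read-out, fitted for gain of signal versus DMSO.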

Read-out in assay [7]: glucuronosyltransferase (UGT1A1), UGT1A1 (gene 54658)
In words: CLD_UGT1A1_24hr: CellzDirect (CLD) Gene Expression Assay for glucuronosyltransferase (UGT1A1) at 24 hours (AID 2283696). In outline: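 Primary human hepatocytes from two donor preparations were dosed (0.2% DMSO vehicle) and harvested at 24 h; UGT1A1 mRNA induction was quantified by chemiluminescent qNPA, fitted as gain relative to DMSO.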

The nature of assay [8]: STM_H9_OrnithineISnorm_perc: Stemina devTOX quickPredict H9 human embryonic stem cell (hESC)-based Assay for Ornithine (ORN) Metabolite Biomarker, Normalized (AID 2283712; active = hit-call score of the fitted dose curve at least 0.9, where 1 is the maximum; inactive = score below 0.9;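 also: ornithine released into spent medium during last day measured by mass spectrometry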). In outline:
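H9 human embryonic stem cells kept pluripotent receive test chemical over 72 h, refreshed daily by media exchange. Media from the closing 24 h is deproteinized and analysed by UPLC-HRMS on an amide column; ornithine signal is scaled to labelled standard and vehicle.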

A short description of assay [9]: STM_H9_CystineISnorm_perc: Stemina devTOX quickPredict H9 human embryonic stem cell (hESC)-based Assay for Cystine (CYSS) Metabolite Biomarker, Normalized (AID 2283713; active = hit-call score of the fitted dose curve at least 0.9, where 1 is the maximum; inactive = score below 0.9). An outline of the steps: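 H9 hESC, pluripotent; compound 72h, re-dosed q24h with medium change. Last-24h medium → 40% acetonitrile deproteinization → UPLC-HRMS. CYSS area / C13-CYSS standard, then % of 0.1% DMSO median.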

Assay [10] in a line: STM_H9_OrnCyssISnorm_ratio: Stemina devTOX quickPredict H9 human embryonic stem cell (hESC)-based Assay for Ornithine (ORN):Cystine (CYSS) Ratio (AID 2283714). An outline of the steps: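 Steps: H9 hESCs in pluripotent state dosed 72h, medium plus compound renewed every 24h; conditioned medium from the final 24h deproteinized in 40% acetonitrile; ORN and CYSS quantified by UPLC-HRMS with C13 spike-ins; ratio relative to vehicle.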

Assay [11] in a line: CEETOX_H295R_MTT_cell_viability: Viability Assessment in the CeeTox HT-H295R MTT Assay (AID 2283718; active = hit-call score of the fitted dose curve at least 0.9, where 1 is the maximum; inactive = score below 0.9). An outline of the steps: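 MTT reduction (0.5 mg/ml, 4 h at 37 C; absorbance at 570 and 650 nm) gave viability as background-corrected percent change versus controls. H295R cells had 48 h forskolin (10 uM) prestimulation, then 48 h chemical exposure at 0.1% DMSO.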
Read-out in assay [12]: Glyceraldehyde-3-phosphate dehydrogenase (Homo sapiens) (UniProt P04406)
In words: CLD_GAPDH_48hr: CellzDirect (CLD) Gene Expression Assay for Baseline Control (Glyceraldehyde 3-phosphate dehydrogenase) at 48 hours (AID 2283706).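 Also: active means higher GAPDH mRNA than DMSO vehicle.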 An outline of the steps: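 Primary human hepatocytes dosed daily for two days with fresh chemical at multiple concentrations, 0.2% DMSO vehicle; GAPDH mRNA measured at 48 h by quantitative nuclease protection assay with chemiluminescence, fitted upward relative to DMSO as background control.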

Read-out in assay [13]: organic anion transporter (SLCO1B1), SLCO1B1 (gene 10599)
In words: CLD_SLCO1B1_48hr: CellzDirect (CLD) Gene Expression Assay for organic anion transporter (SLCO1B1) at 48 hours (AID 2283707). An outline of the steps:
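Primary human hepatocytes from two donor preparations dosed daily for two days with multiple concentrations, 0.2% DMSO vehicle. SLCO1B1 mRNA at 48 h by quantitative nuclease protection assay, chemiluminescence; gain-of-signal fitted versus DMSO.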

Read-out in assay [14]: alkyl and aryl transferase (GSTA2), GSTA2 (gene 2939)
In words: CLD_GSTA2_24hr: CellzDirect (CLD) Gene Expression Assay for alkyl and aryl transferase (GSTA2) at 24 hours (AID 2283693). In outline: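 Primary human hepatocytes (two donor preparations) dosed daily for two days with chemicals at multiple concentrations (vehicle 0.2% DMSO); GSTA2 mRNA at 24 h measured by qNPA chemiluminescence, gain-of-signal versus DMSO.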

Read-out in assay [15]: Cytochrome P450 3A4 (Homo sapiens) (UniProt P08684)
In words: CLD_CYP3A4_48hr: CellzDirect (CLD) Gene Expression Assay for xenobiotic metabolism (CYP3A4) at 48 hours (AID 2283698). In outline:
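Primary human hepatocytes from two donor preparations dosed daily for two days with multiple chemical concentrations, 0.2% DMSO vehicle. CYP3A4 mRNA at 48 h by quantitative nuclease protection assay, chemiluminescence, positive fit versus DMSO; cytotoxicity flagged morphologically.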

Read-out in assay [16]: organic anion transporter (SLCO1B1), SLCO1B1 (gene 10599)
In words: CLD_SLCO1B1_24hr: CellzDirect (CLD) Gene Expression Assay for organic anion transporter (SLCO1B1) at 24 hours (AID 2283690). An outline of the steps: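 Primary human hepatocytes (two donor preparations) dosed daily for two days with chemicals at multiple concentrations, 0.2% DMSO vehicle. SLCO1B1 mRNA at 24 h measured by qNPA chemiluminescence; induction fitted relative to DMSO.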

Read-out in assay [17]: Cytochrome P450 2B6 (Homo sapiens) (UniProt P20813)
In words: CLD_CYP2B6_48hr: CellzDirect (CLD) Gene Expression Assay for xenobiotic metabolism (CYP2B6) at 48 hours (AID 2283699).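 Also: actives raise transcript level above DMSO so potency reflects induction.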 In outline: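 Primary human hepatocytes dosed daily for two days over multiple concentrations, 0.2% DMSO vehicle; CYP2B6 mRNA quantified at 48 h by qNPA chemiluminescence. Induction fitted as gain of signal versus DMSO; cytotoxicity annotated by morphology.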

Read-out in assay [18]: xenobiotic metabolism (CYP1A1), CYP1A1 (gene 1543)
In words: CLD_CYP1A1_48hr: CellzDirect (CLD) Gene Expression Assay for xenobiotic metabolism (CYP1A1) at 48 hours (AID 2283705). An outline of the steps: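 Primary human hepatocytes from two donors dosed daily for two days at multiple concentrations, 0.2% DMSO vehicle; CYP1A1 mRNA induction at 48 h by qNPA chemiluminescence. Cytotoxicity noted by phase-contrast morphology.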

Read-out in assay [19]: ABC Transporter (ABCB1), ABCB1 (gene 5243)
In words: CLD_ABCB1_48hr: CellzDirect (CLD) Gene Expression Assay for ABC Transporter (ABCB1) at 48 hours (AID 2283695). In outline: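 Primary human hepatocytes from two donor preparations dosed daily on two consecutive days with 0.2% DMSO vehicle. Harvest at 48 h. ABCB1 mRNA quantified by qNPA with chemiluminescence and fitted for gain of signal versus DMSO.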

Chain of Broad substrate specificity ATP-binding cassette transporter ABCG2 (Homo sapiens) (Q9UNQ0 whole entry, looked up): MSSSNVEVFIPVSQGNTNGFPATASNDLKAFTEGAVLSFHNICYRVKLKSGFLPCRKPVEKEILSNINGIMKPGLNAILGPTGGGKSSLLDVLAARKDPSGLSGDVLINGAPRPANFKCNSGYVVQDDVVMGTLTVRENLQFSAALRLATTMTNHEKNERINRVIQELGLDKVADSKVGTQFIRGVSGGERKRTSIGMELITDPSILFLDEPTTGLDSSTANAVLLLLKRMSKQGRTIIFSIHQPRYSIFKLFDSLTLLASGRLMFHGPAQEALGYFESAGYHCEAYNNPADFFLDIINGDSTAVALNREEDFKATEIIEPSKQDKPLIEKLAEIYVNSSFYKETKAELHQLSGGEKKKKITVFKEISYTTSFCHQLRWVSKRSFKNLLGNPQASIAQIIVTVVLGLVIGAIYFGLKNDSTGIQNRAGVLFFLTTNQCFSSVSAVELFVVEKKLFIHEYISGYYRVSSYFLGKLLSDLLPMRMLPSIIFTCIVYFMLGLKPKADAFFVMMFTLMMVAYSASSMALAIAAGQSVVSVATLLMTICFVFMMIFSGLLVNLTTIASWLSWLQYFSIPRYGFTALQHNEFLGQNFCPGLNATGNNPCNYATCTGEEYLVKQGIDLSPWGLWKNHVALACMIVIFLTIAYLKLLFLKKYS
Chain of Glyceraldehyde-3-phosphate dehydrogenase (Homo sapiens) (P04406 whole entry, looked up): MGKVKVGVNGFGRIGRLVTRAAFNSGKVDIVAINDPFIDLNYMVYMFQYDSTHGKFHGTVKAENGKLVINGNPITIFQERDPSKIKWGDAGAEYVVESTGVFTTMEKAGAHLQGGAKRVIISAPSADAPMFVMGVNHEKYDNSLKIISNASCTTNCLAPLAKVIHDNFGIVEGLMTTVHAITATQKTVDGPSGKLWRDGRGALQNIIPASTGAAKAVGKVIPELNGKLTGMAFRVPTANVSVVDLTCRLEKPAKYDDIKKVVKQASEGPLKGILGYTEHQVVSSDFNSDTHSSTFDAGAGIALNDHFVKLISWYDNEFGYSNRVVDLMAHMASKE
Chain of Cytochrome P450 3A4 (Homo sapiens) (P08684 whole entry, looked up): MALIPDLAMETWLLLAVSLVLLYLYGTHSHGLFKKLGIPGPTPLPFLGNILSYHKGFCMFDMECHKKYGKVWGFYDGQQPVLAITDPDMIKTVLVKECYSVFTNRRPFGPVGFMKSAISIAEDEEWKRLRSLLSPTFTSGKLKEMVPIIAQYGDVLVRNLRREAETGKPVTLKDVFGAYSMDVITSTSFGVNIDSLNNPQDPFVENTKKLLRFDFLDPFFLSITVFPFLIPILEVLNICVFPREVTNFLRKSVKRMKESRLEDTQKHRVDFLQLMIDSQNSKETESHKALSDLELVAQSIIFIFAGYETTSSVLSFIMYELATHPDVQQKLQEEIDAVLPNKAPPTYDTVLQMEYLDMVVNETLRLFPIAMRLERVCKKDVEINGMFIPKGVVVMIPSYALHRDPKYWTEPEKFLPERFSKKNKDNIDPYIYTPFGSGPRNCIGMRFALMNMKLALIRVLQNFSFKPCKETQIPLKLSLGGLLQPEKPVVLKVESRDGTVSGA

Take `COP(=O)(OC)SCn1c(=O)oc2cc(Cl)cnc21`: the compound was called inactive in assay [1], in assay [2], in assay [3], in assay [4], in [5] and in assay [6].
Turning to `C[Si](Cn1cncn1)(c1ccc(F)cc1)c1ccc(F)cc1`, the AC50 was 20 µM (active) in [1]; 1.89 µM (active) in [2]; 31.6 µM (active) in assay [3]; 76.6 µM (active) in assay [8]; 30.2 µM (active) in assay [9]; 50.7 µM (active) in assay [10]. The result in assay [7], in assay [5], in assay [6] and in assay [11] was inactive.
With `CCC(=NOC/C=C/Cl)C1=C(O)CC(C2CCOCC2)CC1=O` (stereo not given), the call in [2], in assay [12], in assay [13], in assay [4], in [5] and in assay [9] was inactive. Besides, the AC50 in assay [8] is 0.0699 µM (active).
`CCCCN(CC)c1c([N+](=O)[O-])cc(C(F)(F)F)cc1[N+](=O)[O-]`: the compound was classed as inactive in assay [14], in assay [1], in assay [3], in assay [13], in assay [4] and in assay [6]. Also, the call in [11] was inactive. Moreover, the results for the AC50 in assay [7], in assay [2] and in assay [5] were 9.11 µM (active), 5.9 µM (active) and 7.05 µM (active), respectively.
As for `N#CSCSC#N`, the compound was classed as inactive in assay [1], in [15], in assay [2], in assay [3], in [12] and in assay [4]. In addition, the compound was classed as inactive in [6]. Also, the AC50 in assay [8] is 20.5 µM (active); in assay [9], 7.75 µM (active); in assay [10], 14.2 µM (active).
As for `COP(=O)(OC)C(O)C(Cl)(Cl)Cl` (stereo not given), the outcome in [16], in assay [3] and in assay [4] was inactive. Besides, in assay [5], the AC50 was 0.0665 µM (active).
As for `FC(F)C(F)(F)OCC(Cn1cncn1)c1ccc(Cl)cc1Cl` (stereo not given), the outcome in assay [1], in [3], in assay [4], in [8], in assay [9] and in [11] was inactive. For the same compound, the results for the AC50 in assay [17], in assay [2] and in assay [18] were 0.321 µM (active), 1.27 µM (active) and 8.06 µM (active), respectively.
For `CC(Oc1cccc(Cl)c1)C(=O)O` (stereo not given), the result in assay [1], in assay [2], in assay [3], in [13] and in assay [5] was inactive.
`CON=C(C(=O)OC)c1ccccc1CON=C(C)c1cccc(C(F)(F)F)c1`: the call in assay [1], in [2], in assay [3], in assay [4], in [5] and in [6] was inactive. In addition, the result in assay [8] and in assay [9] was inactive.
Take `CCCCOC(=O)[C@@H](C)Oc1ccc(Oc2ccc(C#N)cc2F)cc1`: the result in assay [1], in assay [19], in assay [2], in [3], in assay [18] and in assay [4] was inactive. The compound was called inactive in [5] and in [6]. In addition, the half-maximal activity concentration (AC50) in assay [8] is 85.7 µM (active); in assay [9] it was 77.7 µM (active); in assay [10] it was 84.8 µM (active).
